The values below come from ChEMBL document CHEMBL3988442, “University of Dundee, Small-Polar-MMV Screening Library” (2021).

The target of experiment [1] is T1, Aspartate--tRNA(Asp/Asn) ligase (Mycobacterium tuberculosis (strain ATCC 25618 / H37Rv)) (UniProt P9WFW3). Further: in the data most compounds retested in dose-response had high values.
T1 sequence (whole entry): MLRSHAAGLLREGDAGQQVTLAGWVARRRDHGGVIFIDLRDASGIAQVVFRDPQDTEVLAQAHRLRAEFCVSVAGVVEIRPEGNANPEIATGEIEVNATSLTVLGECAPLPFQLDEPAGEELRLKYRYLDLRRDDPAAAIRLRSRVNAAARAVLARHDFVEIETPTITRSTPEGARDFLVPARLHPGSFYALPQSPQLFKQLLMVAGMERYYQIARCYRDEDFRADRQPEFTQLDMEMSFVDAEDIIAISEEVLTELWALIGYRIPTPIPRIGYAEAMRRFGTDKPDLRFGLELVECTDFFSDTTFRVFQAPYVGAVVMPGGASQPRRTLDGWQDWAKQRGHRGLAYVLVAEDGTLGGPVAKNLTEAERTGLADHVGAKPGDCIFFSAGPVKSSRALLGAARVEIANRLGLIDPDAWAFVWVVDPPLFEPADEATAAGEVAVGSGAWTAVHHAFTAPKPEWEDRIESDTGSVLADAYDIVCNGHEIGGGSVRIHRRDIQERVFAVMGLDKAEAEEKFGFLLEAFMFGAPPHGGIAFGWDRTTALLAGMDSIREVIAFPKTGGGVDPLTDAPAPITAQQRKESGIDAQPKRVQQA
The experiment is described as follows: Assay for Asp RNA synthetase-1 from Mycobacterium tuberculosis. As to conditions: 30 µM. In kind it is functional. Also noted: scale not given: direction of the effect not stated beside the values.

In experiment [2] the target is Shiga toxin 2 (Escherichia coli O157:H7) (UniProt P09385+P09386). The experiment is described as follows: E. coli 0.157:H7 Shiga Toxin SOP - stx2 screening assay. In kind it is functional. Also noted: scale not given: direction of the effect not stated beside the values. As to conditions: 30 µM.

For the compound `N#Cc1ccccc1OCCN1CCCCC1Cn1cncn1` (stereo not given), the values for the Percent Effect in experiment [1] and in experiment [2] were 3.26% and 5.17%, respectively.

Consider `Cc1ccc(C(C)NC(=O)Cc2c(C)nc3c(c2C)c(=O)[nH]n3C)o1` (stereo not given), for which the Percent Effect in experiment [1] is 18.6%; in experiment [2] it was -15.3%.

On to `COc1ccc(C2=C(C)C(N3CCc4ccccc4C3)=NS2(=O)=O)cc1`, for which the values for the Percent Effect in experiment [1] and in experiment [2] were 2.67% and -90%, respectively.

As to `O=C(C1CCC1)N1CCn2c(COc3ncccn3)nnc2C1`, the Percent Effect in experiment [1] is -0.503%; in experiment [2], -1.29%.

Turning to `Cc1nc(C(=O)N2CCCC2c2c(C)nn(C)c2C)ccc1C#N` (stereo not given), the Percent Effect in experiment [1] is -1.21%; in experiment [2] it was -18%.

On to `Cc1ccc(C2CCCN2Cc2nc3c(cnn3C)c(=O)[nH]2)cc1C` (stereo not given), for which the Percent Effect in experiment [1] is -1.66%; in experiment [2], -9.34%.

As to `COc1ccc(NC(=O)C(c2cccc(F)c2)N2CCOCC2)cc1` (stereo not given), the results for the Percent Effect in experiment [1] and in experiment [2] were 5.63% and -8.77%, respectively.

For `O=C(NC1=NCCCN1c1ccc(Cl)cc1)c1cccc(Cl)c1`, the figures for the Percent Effect in experiment [1] and in experiment [2] were 8.32% and -69.6%, respectively.

Regarding `CC(C(=O)Nc1ccc(N2CCCC2)nc1)n1ccnc1` (stereo not given), the Percent Effect in experiment [1] is 1.62%; in experiment [2], -37.2%.

As for `OC1CCN(Cc2c(C3CCCNC3)[nH]c3ncccc23)CC1` (stereo not given), the values for the Percent Effect in experiment [1] and in experiment [2] were 7.49% and -0.778%, respectively.

With `O=C(NCCOCC(F)(F)F)c1ccc(-c2ccco2)[nH]c1=O`, the Percent Effect in experiment [1] was determined as 0.409%; in experiment [2] it was 20.7%.

As to `Cc1ccc(CNC2CCN(CCc3ccncc3)CC2)cc1C`, the values for the Percent Effect in experiment [1] and in experiment [2] were -5.11% and -49.6%, respectively.

As for `CCN1C(=O)C(C)(C)c2cc(NC(=O)c3ccco3)ccc21`, the Percent Effect is 10.8% in experiment [1] and -25.1% in experiment [2].

For `COCCN(C)C(=O)Nc1ccc2c(ccn2CCOC)c1`, the Percent Effect in experiment [1] is -1.14%; in experiment [2], -20.9%.

As for `CCc1cc(C(F)(F)F)c2c(C)nn(CC(=O)O)c2n1`, the figures for the Percent Effect in experiment [1] and in experiment [2] were -5.37% and 14.6%, respectively.

For the compound `Cc1nc(C(=O)N2CCC(Cc3cnc4[nH]ccc4c3)C2)co1` (stereo not given), the figures for the Percent Effect in experiment [1] and in experiment [2] were 1.31% and 62.2%, respectively.

On to `CCC(C)NC(=O)N1CCCn2cnc(CO)c2C1` (stereo not given), for which the Percent Effect was -2.9% in experiment [1] and -0.62% in experiment [2].

As to `Cc1nc(COc2ccc(CNCC3CN(C)CCO3)cc2)cs1` (stereo not given), the Percent Effect in experiment [1] was 5.51%; in experiment [2], -13.8%.

On to `O=C1CC(c2ccccc2)c2snc(C(=O)O)c2N1` (stereo not given), for which the Percent Effect was -6.76% in experiment [1] and -1.61% in experiment [2].

As for `CCOc1ccccc1-c1noc(CN2CCCC(O)C2)n1` (stereo not given), the Percent Effect in experiment [1] was -5.33%; in experiment [2], 2.11%.

With `COC(=O)C(C)(C)NC(=O)C1CC(=O)N(C2CCCC2)C1` (stereo not given), the figures for the Percent Effect in experiment [1] and in experiment [2] were 0.137% and -3.28%, respectively.

For `CC(C)CCc1noc(CN2CCCN(C(=O)c3ccco3)CC2)n1`, the Percent Effect in experiment [1] was -1.32%; in experiment [2] it was -9.12%.

Turning to `CCOC(=O)CCC(=O)N1CCC(Oc2ccc(C(F)(F)F)cn2)CC1`, the values for the Percent Effect in experiment [1] and in experiment [2] were -1.91% and 12.6%, respectively.

With `Cc1cnc(N2C[C@H]3C[C@H](C(=O)N(C)C)[C@@H](C2)O3)nc1`, the Percent Effect is 2.79% in experiment [1] and -23.4% in experiment [2].

Turning to `CCCC(=O)N1CCC(O)(Cn2c(CC)nc3ccccc3c2=O)CC1`, the Percent Effect in experiment [1] was 0.164%; in experiment [2], 0.775%.

For the compound `COc1ccc(CN(C)C(=O)CCC(=O)c2cccs2)c(OC)c1OC`, the Percent Effect in experiment [1] was 1%; in experiment [2], 0.732%.

In the case of `COc1cc(C(=O)N(Cc2cnn(C)c2)C(C)C)ccc1OCC(N)=O`, the Percent Effect in experiment [1] is 0.225%; in experiment [2], 33%.

For the compound `Cc1ccc(C(=O)CCC(=O)N2CCC(c3nncn3C)CC2)cc1`, the Percent Effect in experiment [1] is 2.31%; in experiment [2], -30.7%.

Take `Cc1cnn(CC2CCCN2Cc2nnsc2Cl)c1` (stereo not given): the Percent Effect in experiment [1] is -2.88%; in experiment [2] it was 9.02%.

Regarding `Cn1nc2c(cc1=O)CN(Cc1nnc(-c3ccc(F)cc3)o1)CC2`, the Percent Effect is 19.5% in experiment [1] and -108% in experiment [2].

As for `Cc1cc(C)n(CC2CCCN2C(=O)c2cc[nH]n2)n1` (stereo not given), the results for the Percent Effect in experiment [1] and in experiment [2] were -3.22% and -26.2%, respectively.

Take `O=C(NCC1CCOC1)N1CCN(Cc2ccc3c(c2)CCO3)CC1` (stereo not given): the Percent Effect in experiment [1] was -0.0562%; in experiment [2], 28.1%.

In the case of `CS(=O)(=O)NCc1cn2c(n1)CN(C(=O)c1ccc[nH]1)CC2`, the Percent Effect in experiment [1] is 1.81%; in experiment [2] it was -6.4%.

Take `Cc1ccc(C(=O)N2CCC3(CC2)CC(c2ccccc2)C(=O)N3)cn1` (stereo not given): the Percent Effect in experiment [1] is 7.75%; in experiment [2] it was -10.4%.

For `COCCN1C[C@@H]2CN(C(=O)[C@H]3CCCO3)C[C@@H]2C1=O`, the Percent Effect in experiment [1] is -1.41%; in experiment [2], -16.3%.

On to `Cc1noc(C)c1-c1cncc(C2CCCN2Cc2ccncc2)n1` (stereo not given), for which the values for the Percent Effect in experiment [1] and in experiment [2] were 1.92% and -6.19%, respectively.

Take `CCc1nc(C2CCCN2C(=O)CCNS(C)(=O)=O)no1` (stereo not given): the Percent Effect in experiment [1] was -7.34%; in experiment [2] it was -0.995%.

On to `Cc1cc(CN2CCN(C(c3ccccc3)c3ccccc3)CC2)no1`, for which the Percent Effect in experiment [1] stood at 0.857%; in experiment [2], 10.7%.

Regarding `CC(O)CN1CCC(CNCc2ccc(S(C)(=O)=O)cc2)CC1` (stereo not given), the results for the Percent Effect in experiment [1] and in experiment [2] were 3.1% and -4.03%, respectively.

For `O=C(CN1CCN(CC(O)C2CC2)CC1)NCc1ccc(F)cc1` (stereo not given), the Percent Effect in experiment [1] is -0.889%; in experiment [2], -4.46%.

Regarding `CN(CCNC(=O)NCc1ccncc1)C1CCCC1`, the Percent Effect in experiment [1] is -2.09%; in experiment [2], 8.07%.

For the compound `Cc1cc(CN(C)C(=O)NC2CCCN(c3ncccn3)C2)no1` (stereo not given), the Percent Effect in experiment [1] was -1.17%; in experiment [2], 33.3%.

As for `Cc1nc(CN2CCCC(N(C)CCc3cccs3)C2)no1` (stereo not given), the Percent Effect is -3.43% in experiment [1] and 25.8% in experiment [2].

With `O=S1(=O)c2ccccc2C2(CCN(Cc3ccccc3)C2)N1CC1CC1` (stereo not given), the Percent Effect was -4.07% in experiment [1] and 12.3% in experiment [2].

Consider `COCCCN1CCc2cncnc2C1`, for which the Percent Effect in experiment [1] was 10.5%; in experiment [2] it was -35.2%.

Take `Cc1nn(C)c2cnn(C(C)C(=O)NCc3cccnc3)c12` (stereo not given): the Percent Effect is -7.38% in experiment [1] and -21.6% in experiment [2].

Turning to `O=C(COCc1ccccc1)N1CCC(OCc2cccnc2)CC1`, the Percent Effect was -4.62% in experiment [1] and 11.5% in experiment [2].

As for `CCN1CCN(C2CCN(Cc3c(C)noc3C)CC2)C1=O`, the Percent Effect was -5.48% in experiment [1] and -30.9% in experiment [2].

On to `Cc1ccc(C(=O)N2C[C@H]3CCC[C@@]3(COCc3cccnc3)C2)s1`, for which the Percent Effect in experiment [1] is 6.3%; in experiment [2], -7.06%.

With `O=C(NCCn1ccc(-c2ccncc2)n1)c1ccncc1`, the values for the Percent Effect in experiment [1] and in experiment [2] were 1.52% and -65.9%, respectively.
